In the library only some 2.9% were active in any assay of this set; here they are far more common.
MITF TRPM1 HTS: MITF TRPM1 promoter activation in melanoma cells. 300,000 tested, 0.75% active. SK-MEL-5 TRPM1-promoter luciferase, 24 h; % of positive control, neutral wells = 0. activation, % at 12.5 µM;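 active means mean activation of at least 80% with every replicate also reaching 80%; inconclusive means mean reaches 80% but some replicate falls short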;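 further: 0% = neutral control wells and 100% = parthenolide positive control wells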
Wnt act: activates Wnt/beta-catenin signaling in a reporter cell assay. activator, plate reader. activation, % at 9.35 µM. 300,000 tested, 1.2% active; in the data active means activation above about 30%, passing the limit was not always enough; inconclusive means no clear call, values can overlap the other calls;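 further: 0% = neutral control wells and 100% = positive control wells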
PfHsp90 yeast 2: reduces growth (ATP signal) of yeast expressing P. falciparum Hsp90; S. cerevisiae expressing PfHsp90, BacTiter-Glo ATP, 48 h; yeast lacking PDR1 and PDR3 efflux regulators; 310,000 tested, 0.32% active; inhibition, % at 9.4 µM;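 active means every replicate shows inhibition above about 80%, whatever the replicate mean, limit read from the data; inconclusive means mean inhibition reaches the set limit but some replicate falls short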;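 further: 0% = DMSO neutral controls and 100% = 20 µM radicicol positive controls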
NSD2 HMT inh: NSD2 (human) methyltransferase inhibition | O96028 | 310,000 tested, 0.54% active | AID 743445 | inhibition, % at 12.5 µM | NSD2 peptide methylation, AlphaScreen, 120 min; in the data active means inhibition above about 50%
Target sequence (O96028 whole entry, looked up): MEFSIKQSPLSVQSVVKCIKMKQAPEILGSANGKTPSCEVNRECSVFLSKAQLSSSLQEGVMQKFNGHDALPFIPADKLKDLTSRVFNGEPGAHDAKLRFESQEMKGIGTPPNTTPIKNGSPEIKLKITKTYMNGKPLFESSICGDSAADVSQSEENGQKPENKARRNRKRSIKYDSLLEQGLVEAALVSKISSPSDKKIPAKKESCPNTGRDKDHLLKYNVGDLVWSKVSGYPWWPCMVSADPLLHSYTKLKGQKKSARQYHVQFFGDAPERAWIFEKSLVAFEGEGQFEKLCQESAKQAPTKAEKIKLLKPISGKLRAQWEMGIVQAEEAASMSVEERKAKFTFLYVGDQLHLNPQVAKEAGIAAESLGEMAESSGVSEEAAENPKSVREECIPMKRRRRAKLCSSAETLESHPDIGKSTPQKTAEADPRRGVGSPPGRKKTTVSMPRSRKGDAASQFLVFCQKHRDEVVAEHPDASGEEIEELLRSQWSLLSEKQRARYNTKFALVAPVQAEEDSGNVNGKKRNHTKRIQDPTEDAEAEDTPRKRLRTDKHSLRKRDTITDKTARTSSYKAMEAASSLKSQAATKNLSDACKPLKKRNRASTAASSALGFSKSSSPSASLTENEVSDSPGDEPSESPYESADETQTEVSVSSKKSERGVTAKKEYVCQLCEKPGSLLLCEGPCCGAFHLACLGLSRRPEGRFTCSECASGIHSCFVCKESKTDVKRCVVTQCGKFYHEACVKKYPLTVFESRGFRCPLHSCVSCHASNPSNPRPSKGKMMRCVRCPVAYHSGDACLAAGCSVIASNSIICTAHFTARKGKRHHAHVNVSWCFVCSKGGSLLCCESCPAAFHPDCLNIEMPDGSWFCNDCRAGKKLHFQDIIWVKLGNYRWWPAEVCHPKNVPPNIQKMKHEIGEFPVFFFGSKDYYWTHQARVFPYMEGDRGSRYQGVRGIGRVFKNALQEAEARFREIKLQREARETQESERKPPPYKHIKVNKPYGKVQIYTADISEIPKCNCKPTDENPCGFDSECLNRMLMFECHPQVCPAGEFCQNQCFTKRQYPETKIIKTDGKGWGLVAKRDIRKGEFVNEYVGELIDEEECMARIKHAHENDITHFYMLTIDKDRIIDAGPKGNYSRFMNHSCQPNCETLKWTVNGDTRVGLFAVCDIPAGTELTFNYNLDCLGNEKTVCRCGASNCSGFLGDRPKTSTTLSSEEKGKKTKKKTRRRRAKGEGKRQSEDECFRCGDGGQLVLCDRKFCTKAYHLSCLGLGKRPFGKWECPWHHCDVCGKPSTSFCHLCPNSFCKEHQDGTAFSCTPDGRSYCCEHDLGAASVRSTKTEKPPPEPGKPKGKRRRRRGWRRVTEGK
TRPM1 prom inh: MITF TRPM1 promoter inhibition in SK-MEL-5 cells; SK-MEL-5 TRPM1 promoter luciferase, 24 h; inhibition, % at 12.5 µM; 330,000 tested, 0.83% active; AID 488899;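 active means mean inhibition across replicates of 60% or more, whatever share of single replicates reaches that level; inconclusive means some that reach 60%, reason not given; inactive means mean inhibition across replicates below 60%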
N-glyco inh: blocks N-linked glycosylation in D54 reporter cells | D54 ERlucT glycosylation luciferase reporter, 24 h; percent of 100 nM tunicamycin response | reporter increase, % at 12.5 µM | 360,000 tested, 0.23% active;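 active means mean luciferase reporter signal, scaled so untreated is 0 and the glycosylation-blocking control 100, at or above a set limit in every replicate; inconclusive means mean reaches the limit but not every replicate does; inactive means mean below the limit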;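 further: luciferase carries N-glycosylation sites so blocking glycosylation raises the light; 0% = median of neutral control wells and 100% = median of 100 nM tunicamycin wells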
Active calls of the source: *; ? = inconclusive; . = not tested or not shown.

SMILES | MITF TRPM1 HTS | Wnt act | PfHsp90 yeast 2 | NSD2 HMT inh | TRPM1 prom inh | N-glyco inh
COc1cccc(CNC(=O)[C@H]2CCCN2)c1 | . | 0 | . | . | . | .
Nc1cc2c(cc1[N+](=O)[O-])-c1ccccc1C2=NO | 18 | 1 | 128* | 3 | -25 | -1
CCSc1cc(N2CCCC2)nc(-c2ccc(Cl)cc2)n1 | 0 | -1 | 4 | . | 0 | -1
COc1cccc2c1C(=O)c1c(O)c3c(c(O)c1C2=O)CC(O)(C(C)=O)CC3OC1CC(O)C(O)C(C)O1 (stereo not given) | . | -4 | -1 | . | 77* | -3
CN(C)CCNC(=O)c1c(CSc2ccccc2)noc1C(=O)NCc1ccccc1 | 9 | -1 | -7 | . | -8 | -1
Nc1c(-c2cccs2)cnc2c(-c3ccc(F)cc3)cnn12 | 71 | 54* | -19 | -3 | -69 | -11
O=C(CCSc1ccc(Br)cc1)c1ccc(O)cc1 | -1 | 0 | 97* | -4 | 3 | 0
COc1ccccc1Cn1c(/C=C/c2ccccc2)nc2ccccc21 | 39 | 38* | -5 | -6 | -36 | -8
CC(C)=CCc1c(O)ccc2c1OC(c1ccc(O)c(O)c1)CC2=O (stereo not given) | -69 | 1 | -3 | . | 71* | 9
COc1ccc(CNCCC(c2ccc(F)cc2)c2ccc(OC)cc2)cc1 (stereo not given) | -63 | -15 | 0 | 1 | 64* | 1
Cc1cc(/C=C(\C#N)C(=O)NC2CC2)c(C)[nH]1 | 94* | ? | -2 | -2 | -89 | 2
COc1ccc(C=CC(=O)c2ccc(OC)c(OC)c2)cc1O | . | 2 | . | 11 | . | ?
Cc1ccc(Cn2c(=N)n(CC(=O)c3ccc([N+](=O)[O-])cc3)c3ccccc32)cc1 | -98 | . | -26 | 0 | 98* | 2
C[C@H](O)[C@@H]1C(=O)N2CCc3c([nH]c4c(-c5ccc6c(c5)OCO6)cccc34)[C@@H]2C[C@@H]1N(C)C(=O)Nc1ccccc1 | . | -1 | . | . | . | .
CCOC(=O)c1sc(N2N=C(C)/C(=C\c3ccc(OCC(=O)OC)cc3)C2=O)nc1C | 8 | . | -24 | 14 | -9 | 3
O=C(NC1=NCCS1)c1ccc(OCC2CCCO2)cc1 (stereo not given) | 28 | 40* | -1 | -1 | -25 | -6
O=C(OCc1c(F)cccc1Cl)c1cnc2ccccc2n1 | 7 | 1 | -14 | 0 | -3 | 1
Cc1ccc(C(=O)Nc2cccc(C(=O)N3CCOCC3)c2)cc1 | 9 | 41* | -25 | 3 | -14 | 2
Cc1ccc(NC(=O)Nc2ccc3c(c2)nc(C)n3C)cc1 | 9 | . | 7 | -6 | -9 | -10
N#Cc1cc2c(nc1SCc1ccccc1)CCCC2=O | 3 | 49* | -92 | 9 | -1 | -3
Cc1cccc(/C=N/Nc2ccc3ccccc3n2)c1 | -74 | -1 | 18 | -3 | 76* | -23
O=C(/C=C/c1cccc(Cl)c1)c1ccc([N+](=O)[O-])o1 | -96 | -25 | 108* | . | 98* | -21
CC1(C)CC2CC(C)(CN2C(=O)COC(=O)c2ccc(NC(=O)CC#N)cc2)C1 (stereo not given) | 1 | -1 | . | 1 | -3 | -4
COC(=O)[C@]1(C)N[C@H](CN(C)C(=O)c2ccc(C)cc2)[C@@H]2C(=O)N(Cc3ccccc3)C(=O)[C@@H]21 | -7 | -3 | -5 | . | 7 | 1
Cc1ccc(N2C(=O)C3C(C2=O)N2CCCN2C3c2ccccc2)cc1C (stereo not given) | -1 | 0 | -32 | 6 | -1 | 0
SMILES | MITF TRPM1 HTS | Wnt act | PfHsp90 yeast 2 | NSD2 HMT inh | TRPM1 prom inh | N-glyco inh
COC(=O)[C@]12C[C@H](CC(=O)NCC34CC5CC(CC(C5)C3)C4)C(=O)N(Cc3ccc4c(c3)OCO4)C1=C[C@H](COCc1ccccc1)O[C@@H]2C | . | -2 | . | . | . | .
CCOP(=O)(OCC)C(C#N)=C1SCN(c2ccccc2)CS1 | 4 | 3 | -4 | . | -5 | -1
COc1cc(CNC2CCCC2)cc(Cl)c1OCc1ccccc1Cl | -81 | -12 | 18 | -6 | 82* | -8
O=C(N/N=C/c1ccc(Cl)cc1Cl)c1cccc(F)c1 | 138* | 38* | 3 | 1 | -137 | -6
Oc1ccc(-c2nnc(-c3ccc(O)cc3)nn2)cc1 | . | 77* | . | 1 | -55 | -9
COc1cc(C2Nc3ccccc3C(=O)N2c2ccc(Cl)cc2)c(Cl)cc1OCC(=O)O (stereo not given) | 71 | 48* | -9 | -3 | -67 | -3
O=C(Nc1ccc(F)cc1F)c1ccc(-n2cccn2)nc1 | -4 | 1 | 12 | . | 4 | -1
O=C1Nc2ccc(Br)cc2C12NNc1ccccc1O2 (stereo not given) | -15 | 2 | 106* | . | 16 | 2
CCOc1cc(/C=C2\COc3ccccc3C2=O)cc(Br)c1OCC(=O)N(C)C | -88 | -18 | 47 | 3 | 89* | -17
Cc1ccc(Cn2cc(COC(=O)NCC(C)C)nn2)cc1 | . | . | . | -2 | . | .
COc1ccccc1/C=C/C(=O)Oc1cccc2cccnc12 | 14 | 62* | -1 | -5 | -12 | 3
CC(C)Oc1cccc(-c2n[nH]c(=S)n2N=Cc2ccc(OCc3ccccc3)cc2)c1 | . | . | . | 3 | . | .
CN1CCCN(C(=O)c2cc(-c3cccc4ccccc34)nc3ccccc23)CC1 | 8 | 47* | 0 | 9 | -5 | -1
CN1CCCN(C(=O)CN2C(=O)CC(C)(C)S(=O)(=O)c3ccccc32)CC1 | . | . | . | 0 | . | .
COc1cc(/C=N/OCC(=O)Nc2cc(C)cc(C)c2)ccc1OCc1ccc(Cl)cc1 | 75 | ? | -6 | -4 | -71 | -6
COc1cc(/C=C/C(=O)N2CCCN(C(=O)/C=C/c3cc(OC)c(OC)c(OC)c3)CC2)cc(OC)c1OC | -7 | -1 | -20 | -3 | 10 | 5
CCOc1ccccc1-c1c2cc(O)c(=O)cc-2oc2cc(O)c(O)cc12 | -29 | . | 93* | . | 31 | -13
Cc1ccc(NC(=O)N2CCc3ccccc3C2)cc1 | ? | . | 12 | 0 | -90 | -3
CC(=O)c1sc(N/N=C\c2cccc(Br)c2)nc1C | 24 | 1 | -27 | -4 | -30 | -4
Clc1ccc(SCc2cn3cccnc3n2)cc1 | 49 | 10 | 12 | -1 | -48 | -1
O=C(NC(=S)Nc1ccccc1)c1ccc(Br)o1 | 53 | 50* | -23 | 0 | -50 | 0
CC(C)Oc1ccc(C(=O)/C=C2/C(=O)Nc3ccccc32)cc1 | 6 | 13 | 107* | -3 | -1 | 19
CCOC(=O)/C(C#N)=C/Nc1ccccc1OC | 117* | . | 24 | -3 | -106 | -1
COc1cc(C(=O)OCC(=O)Nc2cc(C)on2)c([N+](=O)[O-])cc1OC | -7 | -5 | -18 | -4 | 8 | 3

Source: PubChem (Broad Institute)
